Screening results as filed in PubChem BioAssay.
Most compounds without a hit are left out; they make up all but 14% or so of the library.
Sm TGR inh: qHTS Assay for the Inhibitors of Schistosoma Mansoni Peroxiredoxins. Schistosoma mansoni thioredoxin glutathione reductase (TGR), Q962Y6. 360,000 compounds, 3% hits. purified TGR, DTNB reduction, TNB absorbance 405 nm. Potency, µM (series often up to 114 µM), most hits filed as inhibitors. AID 485364, 2010; note: nearly all actives have a fitted effect of over 60% in size
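Kinetic colorimetric format: TGR-catalysed, NADPH-driven DTNB reduction monitored via TNB absorbance. Enzyme dispensed at 20 nM; compound exposure 15 min at room temperature before reaction start.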
Pf growth 96h: Primary qHTS for delayed death inhibitors of the malarial parasite plastid, 96 hour incubation; P. falciparum luciferase reporter growth, 96 h; Potency, µM (highest dose often 28.7 µM), usual class: inhibitors; 320,000 compounds, 6.9% hits
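Readout is luminescence from an integrated firefly luciferase in P. falciparum. Red cells, 2% hematocrit and 0.05% parasitemia final, were cultured with compound through two parasite generations (96 hours) at 37 C, 5% CO2.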
HCMV inh: qHTS Assay for inhibitors of the human cytomegalovirus (HCMV); AID 1259415, 2018; activity change, negative = inhibition, % at 57.5 µM; HFF cells, HCMV-luciferase reporter, 72 h; stronger effect = lower value; 410,000 compounds, 4.5% hits; in the data active = activity change below about -60%; inconclusive = no clear call, values can overlap the other calls; inactive = above about -39%
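Cell-based, HFFs, 1000 cells/well, 16 h 37C; cpds in DMSO + HCMV-luc, MOI 1 PFU/cell; 72 h 37C; OneGlo luminescence after 5 min RT; norm. to buffer vs Salinomycin 10uM.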
Pf growth 48h: Primary qHTS for delayed death inhibitors of the malarial parasite plastid, 48 hour incubation. P. falciparum luciferase growth in erythrocytes, 48 h. Potency, µM (top dose mostly 28.7 µM), actives largely listed as inhibitors. 310,000 compounds, 5.9% hits. AID 504832, 2011
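First compound was added to culture medium, then infected red cells at 0.1% parasitemia and 2% hematocrit (final). After incubation at 37 C under 5% CO2, luciferase detection reagent was dispensed and light output recorded.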
Giardia FBPA inh-1: qHTS Assay for Inhibitors of Fructose-1,6-bisphosphate Aldolase from Giardia Lamblia; purified Giardia FBPA; Potency, µM (series often up to 59.6 µM), hits mostly inhibitors; AID 2451, 2010; 290,000 compounds, 0.71% hits; A8B2U2; note: nearly all actives have a fitted effect of over 55% in size
Target sequence (A8B2U2 whole entry, looked up): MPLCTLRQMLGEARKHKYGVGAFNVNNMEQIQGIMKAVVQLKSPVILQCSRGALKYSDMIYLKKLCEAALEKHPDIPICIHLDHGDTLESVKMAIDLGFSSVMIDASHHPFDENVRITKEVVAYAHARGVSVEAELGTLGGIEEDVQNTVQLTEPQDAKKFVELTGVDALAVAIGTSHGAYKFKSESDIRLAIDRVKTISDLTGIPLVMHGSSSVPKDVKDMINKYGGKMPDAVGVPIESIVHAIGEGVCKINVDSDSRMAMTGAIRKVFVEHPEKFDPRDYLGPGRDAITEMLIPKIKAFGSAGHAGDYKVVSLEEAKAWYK
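40 nM FBPA preincubated 10 min at RT with compound (up to 57.5 uM final), then substrate plus GAPDH/TPI/NAD/arsenate coupling and diaphorase/resazurin added. Fluorescence read after 20 min at RT, 525/598 nm.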
Giardia growth: qHTS Assay for Inhibitors of Fructose-1,6-bisphosphate Aldolase from Giardia Lamblia: Giardia lamblia growth inhibition; Potency, µM (top dose mostly 57.5 µM), most hits filed as inhibitors; 1,500 compounds, 5% hits; shares compounds with Giardia FBPA inh-1; Giardia lamblia trophozoite growth inhibition; AID 2785, 2010;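 note: trophozoites exposed to compound for 48 h at 37 °C; nearly all actives have a fitted effect of over 70% in size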
Mammalian tox: qHTS Assay for Inhibitors of Fructose-1,6-bisphosphate Aldolase from Giardia Lamblia: Mammalian cellular toxicity; shares compounds with Giardia FBPA inh-1; 1,500 compounds, 4% hits; mammalian cell viability counter-screen, qHTS; Potency, µM (highest dose often 57.5 µM), usual class: inhibitors;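 note: Chinese hamster ovary cells used as mammalian cytotoxicity surrogate; viability measured as cellular ATP by luminescence; compound exposure lasted 48 h before reading; nearly all actives have a fitted effect of over 60% in size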
Giardia FBPA inh-2: qHTS Assay for Inhibitors of Fructose-1,6-bisphosphate Aldolase from Giardia Lamblia: Primary screen confirmation; AID 2787, 2010; Potency, µM (top dose mostly 57.5 µM), usual class: inhibitors; 1,500 compounds, 5% hits; purified Giardia aldolase enzyme activity, qHTS; shares compounds with Giardia FBPA inh-1; note: nearly all actives have a fitted effect of over 45% in size
Rabbit aldolase: qHTS Assay for Inhibitors of Fructose-1,6-bisphosphate Aldolase from Giardia Lamblia: Rabbit FBPA Selectivity; shares compounds with Giardia FBPA inh-1; Rabbit muscle FBPA enzyme inhibition, selectivity counter-screen; Potency, µM (titrated, usually from 57.5 µM), actives largely listed as inhibitors; 1,500 compounds, 4% hits; AID 2794, 2010; note: nearly all actives have a fitted effect of over 60% in size
GAPDH counter: qHTS Assay for Inhibitors of Fructose-1,6-bisphosphate Aldolase from Giardia Lamblia: Coupling assay counterscreen confirmation. shares compounds with Giardia FBPA inh-1. GAPDH coupling enzyme counterscreen, biochemical, qHTS. Potency, µM (titrated, usually from 57.5 µM), hits mostly inhibitors. 1,500 compounds, 6% hits. AID 2795, 2010; note: nearly all actives have a fitted effect of over 55% in size
A number is an active result; - = inactive; ? = inconclusive; . = not tested or not shown; [ ] = dose if it differs, or a comment. Unless noted, calls come from the whole dose curve; as a rule, active = well fitted curve in the direction sought with a large enough effect; inconclusive = small, poorly fitted or top-dose-only effect, or another doubt; inactive = no such curve, though single readings can be large; an effect the other way counts as inactive or inconclusive.

SMILES	Sm TGR inh	Pf growth 96h	HCMV inh	Pf growth 48h	Giardia FBPA inh-1	Giardia growth	Mammalian tox	Giardia FBPA inh-2	Rabbit aldolase	GAPDH counter
CCCN1CCN(CC(=O)Nc2nncs2)CC1	-	-	-	-	4.5µM	-	-	-	-	-
CC(=O)Nc1ccc(NC(=O)c2ccc(COc3ccc4c(C)cc(=O)oc4c3)cc2)cc1	-	-	.	-	-	.	.	.	.	.
CC1(C)CC(=O)C(C(O)c2ccccc2)C(C)(C)N1 (centres undefined)	-	-	-	-	-	.	.	.	.	.
COc1nc(N/N=C/c2ccc(-c3ccccc3[N+](=O)[O-])o2)nc(N2CCOCC2)n1	-	?	-	-	4.46µM	-	-	?	?	39.8µM
C=CCc1cccc(/C=N/NC(=O)CCCNc2ccc(C)cc2)c1O	-	?	-	-	-	.	.	.	.	.
O=C(NCc1ccccc1)C(c1ccccc1)N(Cc1ccc2c(c1)OCO2)C(=O)Cc1cccs1 (centres undefined)	-	-	-	?	-	.	.	.	.	.
O=C(CN1CCN(c2ccccc2F)CC1)Nc1nnc(C(F)(F)F)s1	-	-[1.15 µM]	-	-	-	.	.	.	.	.
Cn1c2ccccc2c2cc(/C=N/NC(=O)c3cc(O)ccc3O)ccc21	?	?	-	?	25µM	-	-	?	-	-
Cc1ccc2c(c1)N(C(=O)N1CCC(C(=O)NCc3cccc(Br)c3)CC1)CCO2	-	.	-	.	.	.	.	.	.	.
C=CCOc1ccccc1CN1CCCCCC1	-	?	-	-	17.8µM	-	-	-	-	-
O=C(COc1ccc(Br)cc1)Nc1ccc(N2CCOCC2)cc1N1CCOCC1	-	?	-	?	.	.	.	.	.	.
CNc1ncnc2c1ncn2[C@H]1CN(Cc2cccs2)C[C@@H](CO)O1	.	.	-	.	.	.	.	.	.	.
CCOC(=O)Cc1csc(NC(=S)NC(=O)c2ccc(F)cc2)n1	?	?	-61.8	?	7.92µM	-	-	-	-	-
O=S(=O)(NCc1ccccn1)C(F)(F)F	-	?	-	?	2.82µM	-[10.4 µM]	-	-	-	-
COCCn1c(=O)c(C)nc2cncnc21	.	.	.	.	-	.	.	.	.	.
CCOC(=O)N1CCN(Cc2ccc3ccccc3c2)CC1	-	-	-	-	25µM	-[10.4 µM]	-	-	-	-
COC(=O)c1ccc(NC(=O)c2c(NCc3ccc(C)o3)sc3c2CCCC3)cc1	?	.	-	.	.	.	.	.	.	.
COc1cccc(-c2oc3c(c2-c2ccc(OC)nc2)C(O)CCC3)c1 (centres undefined)	.	.	-	.	.	.	.	.	.	.
COc1cc(/C=N/NC2=NS(=O)(=O)c3ccccc32)ccc1OC(C)=O	-	?	?	?	11µM	-	-	-	-	-
Cn1c(=O)c(C(=O)Nc2ncccc2O)c(O)c2ccccc21	-	?	-	-	8.9µM	-[10.4 µM]	-	?	?	-
CN(C)C(CNC(C(=O)Nc1ccc([N+](=O)[O-])cc1Br)c1ccccc1)c1ccccc1 (centres undefined)	-	?	-	?	20µM	-[10.4 µM]	-	-	-	-
Cc1ccc(NNC(N)=S)cc1Cl	40µM	-	-	-	18µM	-	-	-	-	-
CC(=O)c1cccc(NC(=S)NC(=O)c2cncc(Br)c2)c1	?	-	-	-	13µM	-[10.4 µM]	-	-	-	-
CCC(Sc1nc2ncccc2[nH]1)C(=O)NCCc1ccccc1 (centres undefined)	-	-	-61.3	-	2.24µM	-[10.4 µM]	-	-	-	-
